# Measured values taken from ChEMBL document CHEMBL3988442, “University of Dundee, Small-Polar-MMV Screening Library” (2021).
# Screen size: about 85,000 compounds; about 440 (0.52%) showed an effect of 50% or more. The full list was thinned out, with strong results kept by preference.
# Assay: In vitro enzyme assay to detect hydrolysis of chlorophenol red-beta-D-[…] directly proportional to the number of Toxoplasma stably expressing beta-galactosidase
# Format: functional, organism-based, Toxoplasma gondii
# Parameters: scale not given: in the data most compounds retested in dose-response had high values
SMILES,Percent Effect (50 µM) [%],Percent Effect (10 µM) [%]
CC(C)(CO)NCC(O)c1cccc(Cl)c1 (stereo not drawn),48.83,–
CN1CCOC(C(=O)N(C)Cc2cccc(O)c2)C1 (stereo not drawn),-4.809,–
O=C(NCCN1CCCCC1)c1cnccn1,1.153,–
Cc1c[nH]nc1C1CCN(C(=O)C2CCCC2)C1 (stereo not drawn),–,6.331
CC(C)NC(C1CCNCC1)[C@H]1C[C@H](O)C1 (stereo partly drawn),23.17,–
CCC(=O)NC1CCCc2nc(N(C)C)ncc21 (stereo not drawn),69.08,–
CC(C)(C)OC(=O)NCCCOC1CCNCC1,10.6,–
O=C(NCCNc1ncccn1)C1CC(=O)N(Cc2ccccc2)C1 (stereo not drawn),–,14.32
NCC(=O)N1CCCC(CCc2ccc(F)cc2)C1 (stereo not drawn),31.97,–
CCCn1nc(C)cc1NC(=O)N1CCCC(C#N)C1 (stereo not drawn),-0.4936,–
Cc1ccc([C@]2(O)CC[C@H]3CN(Cc4cccc(F)c4F)C[C@H]32)nc1.O=C(O)CC(O)(CC(=O)O)C(=O)O,–,-4.995
CCOCCC(=O)Nc1ccnn1-c1ccc(Cl)cc1,–,-1.702
NC(=O)c1ccc(OCC(=O)c2ccccc2F)cc1,-5.248,–
N#Cc1cccc(CN)c1F,2.806,–
Cc1cccc(NCC2CCN(CCC(N)=O)C2)n1 (stereo not drawn),2.724,–
Cc1cc(C(=O)Nc2cccc(C[S+](C)[O-])c2)on1 (stereo not drawn),98.42,–
COc1ccc(CCC(=O)NCCNC(C)=O)cc1,21.36,–
Cc1cccc(C(=O)Nc2c(C(=O)N(C)C)nn(C)c2C)c1,–,18.52
COc1ccc(OC)c(NC(=O)N2CC(C)(OC)C2)c1,3.541,–
CCCc1nc(NCCCO)c2c(n1)c(C)nn2CC,–,3.108

SMILES,Percent Effect (50 µM) [%],Percent Effect (10 µM) [%]
Brc1cc2c(cc1CN1CCCNCC1)OCO2,-4.823,–
CC(C)OCC(O)CN1CCN(C(C)C)CC1 (stereo not drawn),-5.583,–
OC[C@@H]1CCCN1c1nccc(-c2c[nH]nc2-c2ccncc2)n1,–,-24.25
CC(C)c1cc(NC(=O)c2ccc(NC3CC3)nc2)[nH]n1,–,3.917
Nc1nnc(SCc2ccc(Cl)s2)[nH]1,56.64,–
Cc1nc(CNC(=O)N(C)Cc2ccncc2)cs1,-10.17,–
CC(C)C(O)CCNS(=O)(=O)c1ccccc1 (stereo not drawn),62.33,–
Cc1c(NC(=O)c2ccc(Br)cc2)c(C(=O)N(C)C)nn1C,–,46.94
CCNC(=O)C1CN(C(=O)C(O)c2ccc(Br)cc2)C1 (stereo not drawn),-1.346,–
O=C(c1ccccc1-n1cccn1)N1CCSCC1,5.631,–
Cc1cccc(CC(=O)NCC2CCCNC2)c1 (stereo not drawn),-6.216,–
CCN1CCC(CNC(=O)c2nc(C)c[nH]2)CC1,-1.833,–
O=C(NCCCn1cccn1)N1CCSCC1,12.95,–
COC(C(=O)NC1(C)CCOCC1)c1ccccc1 (stereo not drawn),-2.025,–
Cc1ncc(CNCC(C)O)c2cc(C(=O)c3ccc(Br)cc3)oc12.Cl (stereo not drawn),–,12.01
Cc1noc(C)c1CNC(=O)c1csc(S(N)(=O)=O)c1,-3.715,–
O=C(NCC1CCCO1)c1cnn2cccnc12 (stereo not drawn),-4.539,–
CNC(=O)[C@@H]1CSCN1c1ccc(C(F)(F)F)cn1,98.68,–
CCOc1ccc(NC(=O)[C@H](C)N(C)C)cc1CO,1.908,–
Cc1cc(C)cc(NC(=O)CN2CCC(O)CC2)c1,5.146,–

SMILES,Percent Effect (50 µM) [%],Percent Effect (10 µM) [%]
Cc1n[nH]c(SCCN)n1,7.335,–
O[C@@H]1CN(c2nc3ccccc3s2)CC[C@H]1c1ccc2c(c1)OCO2,–,53.23
Cc1cc(CN2CCC3(CC2)COC(COc2ccccn2)C3)no1 (stereo not drawn),–,96.36
CN(Cc1ccc(F)c(F)c1)C(=O)C1CCOCC1,0.4539,–
COCCNc1nnc(-c2ccccn2)s1,–,14.66
N#CCCCn1ccccc1=O,-0.4771,–
CCNC(C)(C)C(=O)N(C)Cc1ccc(OC)c(F)c1,94.51,–
CCC(C)N(CC(=O)OC)Cc1nccn1C (stereo not drawn),1.211,–
CC(=O)NCCNC(=O)c1cc(Cl)c(Cl)n1C,-20.76,–
Cn1ncnc1CCNc1cc(C2CC(N)C2)ncn1 (stereo not drawn),22.67,–
CCC(C)Oc1ccc(CNCCc2c[nH]cn2)cc1Cl (stereo not drawn),–,81.15
COCCCC1CCNCC1,4.614,–
Cc1cc(C(=O)NCCc2noc(C3CC3)n2)nn1C,97.7,–
CNc1cc(OC)ccn1,-16.02,–
CCC1=NC(SCC(=O)c2ccc(OC)cc2)c2cc(CC)sc2N1 (stereo not drawn),–,50.44
CCS(=O)(=O)Cc1nnnn1-c1ccccc1,–,-0.7088
CC(=O)N[C@H]1CCO[C@@H](c2cccc(NC(=O)c3ccc(=O)[nH]n3)c2)C1,–,71.09
Cc1ccc(C(=O)N2C[C@@H](CO)[C@H](N(C)C)C2)cc1,0.785,–
